# Structures can show the parent of a compound that is named as a salt.
# System: MDA-MB-468
# Experiment: phospho-S6 immunofluorescence (DAPI-normalised), per-plate z-score; higher = higher phospho-S6 signal (less pathway suppression)
# Conditions: 24 h
# Protocol: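 GPCR-targeted compound library (MedChemExpress HY-L006) tested on MDA-MB-468 PTEN-null TNBC cells in 384-well plates at 0.1, 1 or 10 uM, combined with vehicle, GDC0941 450 nM or lapatinib 1 uM, for 24 h. Phospho-S6 (S240/244) immunofluorescence normalised to DAPI and expressed as a per-plate z-score; values are the mean of biological triplicates.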
SMILES,phospho-S6 immunofluorescence (z-score) (co-treatment: GDC0941 450 nM),phospho-S6 immunofluorescence (z-score) (co-treatment: lapatinib 1 uM),phospho-S6 immunofluorescence (z-score) (co-treatment: vehicle)
O=C(/C=C/c1ccc(Cl)cc1)N1CCC2(CC1)CN(Cc1ccc(Cl)c(Cl)c1)C(=O)O2 (compound 10 µM),-2.76,-2.4,-1.92
O=C(c1ccc(F)cc1)C1CCN(CCn2c(=O)[nH]c3ccccc3c2=O)CC1 [Ketanserin] (compound 10 µM),-0.64,-0.02,-0.85
NC(=O)[C@@H]1CCCC[C@@H]1C(=O)Nc1ccc(Cl)c(Cl)c1 (compound 10 µM),0.33,-0.14,0.47
Cc1cc(C(C)(C)C)cc(C)c1CC1=NCCN1 [Xylometazoline (hydrochloride)] (compound 10 µM),0.43,-0.12,-0.38
O=C(NCC(=O)N1CC[C@H](N[C@H]2CC[C@@](O)(c3ccc(-c4ncccn4)cn3)CC2)C1)c1cccc(C(F)(F)F)c1 (compound 10 µM),-0.86,-0.77,0.76
CN1N=C2CCN(C(=O)[C@@H](COCc3ccccc3)NC(=O)C(C)(C)N)C[C@@]2(Cc2ccccc2)C1=O [Capromorelin (Tartrate)] (compound 10 µM),-0.05,-0.67,-0.14
CN(C)CCC(c1ccc(Br)cc1)c1ccccn1 (configuration not stated) [Brompheniramine (maleate)] (compound 10 µM),0.58,-0.17,0.3
CCCCC(C)(O)C/C=C/[C@H]1[C@H](O)CC(=O)[C@@H]1CCCCCCC(=O)OC (mixture of isomers) [Misoprostol] (compound 10 µM),0.36,0.67,1.59
CN1CCN(CCCN2c3ccccc3Sc3ccc(C(F)(F)F)cc32)CC1 [Trifluoperazine (dihydrochloride)] (compound 10 µM),-4.47,-5.54,-4.02
O=C(c1ccc(OCCCc2c[nH]cn2)cc1)C1CC1 [Ciproxifan (maleate)] (compound 10 µM),-0.58,-0.62,0.21
CN1CCc2c(c3ccccc3n2Cc2ccccc2)C1 [Mebhydrolin (napadisylate)] (compound 10 µM),-0.29,-1.06,0.64
C=CCN1CCc2nc(N)sc2CC1 (compound 10 µM),0.68,0.22,0.33
N=C(N)NCCC[C@@H](NC(=O)[C@@H]1CCCN1C(=O)[C@@H]1CSSCCC(=O)N[C@@H](Cc2ccc(O)cc2)C(=O)N[C@@H](Cc2ccccc2)C(=O)N[C@@H](CCC(N)=O)C(=O)N[C@@H](CC(N)=O)C(=O)N1)C(=O)NCC(N)=O [Desmopressin (Acetate)] (compound 10 µM),0.16,-0.21,-0.41
COc1cc(/C=C/C(=O)NCCn2c(C(F)(F)F)cc3ccccc32)cc(OC)c1OC (compound 10 µM),-3.69,-6.85,-8.39

# Reference: the supplement of paper PMC7411640
